BoNT F protease – inhibitors of Botulinum neurotoxin F light chain protease; Multiplex microsphere protease cleavage assay, flow cytometry; inhibition, % at 10 µM; 360,000 tested, 0.22% active; AID 588497; in the data active means inhibition above about 35%, passing the limit was not always enough; inconclusive means no clear call, values can overlap the other calls
MazEF act – increases E. coli MazEF RNase cleavage of RNA | FAM/BHQ RNA-DNA oligo cleavage fluorescence, 5 h | 350,000 tested, 0.32% active | activation, % at 20 µM | AID 504720 | P0AE70; in the data active means activation above about 50%
Bead autofluor – compound fluorescence in toxin protease inhibitor counterscreen; compound autofluorescence counterscreen, microsphere flow cytometry; hits give high values; fluorescence intensity (no concentration beside the values); 360,000 tested, 3.1% active; AID 624483; in the data active means fluorescence intensity above about 16000; inconclusive means no clear call, values can overlap the other calls
Anthrax LF inh2 – anthrax lethal factor protease inhibition; P15917; multiplex microsphere protease cleavage assay, LF; inhibition, % at 10 µM; 360,000 tested, 0.12% active; AID 588501
BoNT A protease – BoNT A light chain protease inhibition. multiplex microsphere protease substrate cleavage, flow cytometry. inhibition, % at 10 µM. 360,000 tested, 0.17% active
A number is an active result; n = inactive; u = inconclusive; x = no result shown. An excerpt weighted towards active compounds, which were near 3.7% of everything screened. Unless noted, no stated cut-off is given here; in the data, active means inhibition above about 30%; inconclusive means no clear call, values can overlap the other calls; inactive means below that.

SMILES	BoNT F protease	MazEF act	Bead autofluor	Anthrax LF inh2	BoNT A protease
Cn1c(=O)cc(SCC(=O)NCCN2CCN(c3ccccc3F)CC2)c2cc(Cl)ccc21	n	n	22129	n	u
O=C(CC1SC2=NCCN2C1=O)Nc1ccc(Cl)cc1 (centres undefined)	n	n	17758	n	n
O=C(CCn1c(SCC(=O)NCc2ccco2)nc2ccccc2c1=O)NCCc1ccccc1	n	n	22374	n	u
CCOC(=O)c1oc2ccccc2c1CSc1nnnn1-c1ccc(OC)cc1	n	n	21747	n	u
COc1ccc(-c2coc3cc(OC(=O)N4CCOCC4)ccc3c2=O)cc1	n	n	n	n	n
O=C1C2C3C=CC(C3)C2C(=O)N1c1n[nH]c(-c2ccccc2)n1 (centres undefined)	n	n	23080	n	n
Cc1ccc2nc(C)c(C(=O)N/N=C/c3cccs3)n2c1	n	n	n	n	n
CN(C)c1ccc(-c2csc(C(O)c3cccc(Cl)c3)n2)cc1 (centres undefined)	n	x	n	n	n
COc1ccc(Oc2cnc3ccccc3n2)cc1	n	n	n	n	n
COc1cc2ccccc2cc1C(=O)N/N=C/c1cccs1	n	n	n	n	n
Cc1ccccc1OCC(=O)OCC(=O)NCCc1ccccc1	n	n	n	n	n
O=C(Nc1ccc2c(c1)OCO2)c1cc(-c2ccc(O)cc2)on1	n	n	n	n	n
Cc1ccc(-n2c([C@@H]3C[C@H]3c3ccccc3)n[nH]c2=S)cc1	n	n	n	n	n
Cn1cc(CN2CCN(c3ccccc3)CC2)c2ccccc21	n	n	21941	n	n
CC(=O)OCc1c(C(F)(F)F)nn(C)c1Oc1ccccc1	n	n	17428	n	n
Cc1sc(NC(=O)CSc2ncn(-c3ccccc3)n2)nc1-c1ccccc1	n	n	16319	n	n
O=c1[nH][nH]c2c1[C@H](CCc1cccc(Cl)c1)O[C@H](C1CCCC1)C2	n	x	n	n	n
C=CCn1c(SCC(=O)OCC)nc2cc(C(=O)NCc3ccco3)ccc2c1=O	n	n	23049	n	n
O=C(c1cc2c(s1)CCCC2)N1CCC2(CC1)OCCO2	n	n	23757	n	u
Cc1nnc(NC(=O)C2CCN(c3nnnn3-c3ccccc3)CC2)s1	n	n	21118	n	u
CCOC(=O)C1=C2NC(=O)c3ccccc3N2C(=O)C1	n	132	n	n	n
CSc1nc(N)c(C(=O)N(c2ccccc2)c2ccccc2)s1	n	n	n	n	n
Cc1cccc(NC(=O)CN2C(=O)COc3ccc(Cl)cc32)c1	n	n	n	n	n
CCCCN1C[C@H](C)[C@@H](CC(=O)Nc2ccccc2)C1=O	n	n	n	n	n
Cc1ccc(S(=O)(=O)NC2(C(F)(F)F)NC(=O)N(Cc3ccccc3)C2=O)cc1 (centres undefined)	n	n	n	n	n
SMILES	BoNT F protease	MazEF act	Bead autofluor	Anthrax LF inh2	BoNT A protease
CCCCOCCCNC(=O)N[C@H](C(=O)O)C(C)CC (some centres undefined)	n	n	n	n	n
CC1(C(=O)Nc2ccc3c(c2)OCO3)CCN1C(=O)CCC1CCCC1 (centres undefined)	n	x	n	n	n
Nc1c(C(=O)NCc2ccc(Cl)cc2)sc2nc3c(c(C(F)(F)F)c12)CCC3	n	n	n	n	n
COc1ccccc1NC(=O)c1ccccc1NC(=O)c1cccs1	n	n	n	n	n
Cc1cc(C(=O)CN2C(=O)NC(C)(CC(C)C)C2=O)c(C)n1-c1ccc2c(c1)OCO2 (centres undefined)	n	n	n	n	n
CCOC(=O)c1c(N)sc2c(O)c(Br)ccc12	n	n	20732	n	n
Cc1ccc(S(=O)(=O)NC(=O)C2(C)CCN2C(=O)c2cccc(F)c2)nc1 (centres undefined)	n	x	n	n	n
CC1(C)OC(=O)C2=C(C[C@@H](CCC(F)(F)F)O[C@H]2c2ccc(F)cc2)O1	n	x	n	n	n
CC(C)C(O)(C#CCN1CCCC1)c1ccccc1 (centres undefined)	n	n	n	n	n
COc1ccc(Cn2c(/C=C/c3ccccc3)nc3ccccc32)cc1	n	n	24328	n	n
O=C(Nc1ccncc1Cl)c1ccncc1	n	n	n	n	n
O=c1[nH]c(=O)n(Cc2ccco2)c2c1C(C(F)(F)F)(C(F)(F)F)N=C(C1CCCCC1)N2	n	n	20476	n	n
O=C(NC1CCCc2ccccc21)C1CCN(S(=O)(=O)c2ccccc2)CC1 (centres undefined)	n	n	n	n	n
O=C(CSc1nnc2scc(-c3ccccc3)n12)Nc1ccc2c(c1)OCCO2	n	n	16931	n	u

Assay outcomes as filed in PubChem BioAssay.
